The text below walks through data of PubChem BioAssay AID504339 (National Center for Advancing Translational Sciences (NCATS), 2011).

“And” between values parts separate entries of the source, which are not always exact repeats. Equal entries are not always repeated. Hit rate of the full screen: of about 390,000 compounds, about 17,000 (4.4%) were called active. About 8% were inconclusive and are not listed. This is one part of a sample in which actives are shown more often than they occur. The call rests on the fitted dose curve; in most records, active means well fitted inhibition curve with a large enough effect; inconclusive means small, poorly fitted or top-dose-only effect; inactive means no such curve, though single readings can be large or run the other way.
On the % scale 0 is the no-effect control and ±100 the full control effect; potency means the concentration at half of the fitted maximal effect.

This experiment deals with Lysine-specific demethylase 4A (Homo sapiens) (UniProt O75164). Briefly: qHTS Assay for Inhibitors of JMJD2A-Tudor Domain. Further: nearly all actives have a fitted effect of over 50% in size. As to conditions: AlphaScreen JMJD2A-Tudor / H3K4me3 peptide binding; series mostly up to 114 µM; activity change, negative = inhibition: at the top concentration. (In general: In qHTS, concentration-response curves come from the screen itself.)
Chain of Lysine-specific demethylase 4A (Homo sapiens) (O75164 whole entry, looked up, the tested form may be a part): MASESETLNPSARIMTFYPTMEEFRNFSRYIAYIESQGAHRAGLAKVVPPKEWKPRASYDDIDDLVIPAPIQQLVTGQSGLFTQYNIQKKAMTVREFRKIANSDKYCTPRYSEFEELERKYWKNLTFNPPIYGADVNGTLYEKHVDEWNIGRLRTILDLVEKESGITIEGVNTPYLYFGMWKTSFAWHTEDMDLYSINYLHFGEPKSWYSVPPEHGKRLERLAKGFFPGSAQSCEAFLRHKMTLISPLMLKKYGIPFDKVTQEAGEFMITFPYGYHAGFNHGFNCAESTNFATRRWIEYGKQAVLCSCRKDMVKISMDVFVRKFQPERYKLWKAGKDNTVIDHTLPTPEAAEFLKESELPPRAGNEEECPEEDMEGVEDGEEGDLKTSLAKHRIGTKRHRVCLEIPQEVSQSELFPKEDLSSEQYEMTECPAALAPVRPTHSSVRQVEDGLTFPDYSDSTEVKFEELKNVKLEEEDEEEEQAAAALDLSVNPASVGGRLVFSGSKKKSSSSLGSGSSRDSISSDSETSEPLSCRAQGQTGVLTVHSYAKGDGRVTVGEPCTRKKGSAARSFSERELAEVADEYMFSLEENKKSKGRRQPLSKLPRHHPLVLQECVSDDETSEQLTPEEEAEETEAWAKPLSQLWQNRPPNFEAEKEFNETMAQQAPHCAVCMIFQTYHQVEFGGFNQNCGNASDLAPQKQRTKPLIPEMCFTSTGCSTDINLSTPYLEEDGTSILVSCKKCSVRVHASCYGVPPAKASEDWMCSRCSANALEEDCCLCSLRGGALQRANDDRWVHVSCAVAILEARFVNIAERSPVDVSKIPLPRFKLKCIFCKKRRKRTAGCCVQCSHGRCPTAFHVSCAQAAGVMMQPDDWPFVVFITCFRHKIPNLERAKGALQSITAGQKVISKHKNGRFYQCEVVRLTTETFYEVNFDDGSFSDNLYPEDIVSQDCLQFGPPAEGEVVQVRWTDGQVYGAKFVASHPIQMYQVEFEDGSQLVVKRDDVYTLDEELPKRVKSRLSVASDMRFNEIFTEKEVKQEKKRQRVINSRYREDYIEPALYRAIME
Take `COc1ccc(N2CCC(N3CCN(C)C(CCO)C3)CC2)cc1` (stereo not drawn): the “activity change, negative = inhibition” value was -3.23% (inactive).

For the molecule `CCCCCn1c(CCCNC(=O)c2ccccc2OC)nc2ccccc21`, the “activity change, negative = inhibition” value was -15.7% (inactive).

On to `Cc1ccc(C(=O)N2CCc3cc(CNC(=O)c4ccc(Br)cc4)ccc32)cc1`, for which the “activity change, negative = inhibition” value was -21% (inactive).

`CCCCN(CC)CCCNC(=O)c1nn(C)c2c1CSc1ccccc1-2`: the “activity change, negative = inhibition” value is 6.62% (inactive).

Turning to `CCOc1ccc(-n2c(SCC(N)=O)nnc2-c2ccco2)cc1`, the Potency is 20 µM (active).

Consider `CN(c1ccc2nc3ccccc3c(=O)n2n1)C1CCCCC1`, for which the “activity change, negative = inhibition” value was 4.35% (inactive).

As for `O=c1[nH]c2ccccc2n2c(-c3ccccc3)nnc12`, the Potency is 7.94 µM (active) and 5.62 µM (active).

Regarding `COc1ccc(CCNCc2c(C(=O)O)c(C)n(Cc3cccc(C)c3)c2C)cc1OC`, the “activity change, negative = inhibition” value was -10.7% (inactive).

With `COc1ccccc1NC(=O)c1cc(S(=O)(=O)NCCc2ccccc2)ccc1F`, the “activity change, negative = inhibition” value was -22.6% (inactive).

As to `CN(C)c1nc(Nc2ccc(Cl)c(Cl)c2)nc(N(C)C)n1`, the Potency was 14.1 µM (active).

As to `COc1ccc(CNC(=O)CN(Cc2ccc(Cl)cc2)S(C)(=O)=O)cc1`, the “activity change, negative = inhibition” value was -6.03% [at 57.1 µM] (inactive).

Take `COc1ccc(-c2cc(C(=O)N(C)CC(=O)Nc3ccccc3Cl)c3ccccc3n2)cc1OC`: the “activity change, negative = inhibition” value is 5.52% (inactive).

For the molecule `O=C(C1CCC1)N1CCN(c2ccccc2)CC1`, the “activity change, negative = inhibition” value is 3.47% (inactive).

Regarding `COc1ccc(Cn2ccn(Cc3cccc(OC)c3)c(=O)c2=O)cc1`, the “activity change, negative = inhibition” value was -12.8% (inactive).

On to `COc1cc(Cl)c(NC(=O)C(NS(=O)(=O)c2cccs2)C(C)C)c(OC)c1` (stereo not drawn), for which the “activity change, negative = inhibition” value was -6.62% (inactive).

As to `Cc1cc(C)cc(OCC(=O)Nc2c(C(=O)c3ccccc3)oc3ccccc23)c1`, the “activity change, negative = inhibition” value is 12.7% (inactive).

As for `CCc1c(C)[nH]c(=S)c(C#N)c1C`, the Potency was 3.98 µM (active).

Take `Cc1cc(C)c(C2C3=C(Nc4c2c(C)nn4-c2ccccn2)c2ccccc2C3=O)c(C)c1` (stereo not drawn): the Potency is 25.1 µM (active).

Consider `Cc1c(NC(=O)Cc2ccccc2)cccc1-c1nc2cccnc2s1`, for which the “activity change, negative = inhibition” value was -22.5% (inactive).

Turning to `N#Cc1nc(/C=C/c2ccc(F)cc2)oc1NC1CCCCC1`, the “activity change, negative = inhibition” value was -25.8% (inactive).

`CSc1ccc(C2c3c(oc4ccccc4c3=O)C(=O)N2CCCN2CCOCC2)cc1` (stereo not drawn): the “activity change, negative = inhibition” value is -7.22% (inactive).

Regarding `Cc1ccc(CN2CCC(CNC(=O)c3cnn(-c4ccccc4Cl)c3C3CCN(C(=O)OC(C)(C)C)CC3)CC2)cc1`, the “activity change, negative = inhibition” value is -31.4% (inactive).

Consider `S=c1nc2ccccc2c2nc(-c3cccnc3)[nH]n12`, for which the “activity change, negative = inhibition” value was -17.6% [at 11.4 µM] (inactive).

`C=CCn1c(COc2cccc3cccnc23)nnc1SCC(=O)OC`: the “activity change, negative = inhibition” value is -7.94% (inactive).

In the case of `CC1CCCCN1CC(=O)N1CCCc2c1c(=O)oc1ccc(OCc3ccccc3)cc21` (stereo not drawn), the “activity change, negative = inhibition” value was -29.8% (inactive).

`CC(=O)Nc1ccc(NC(=O)CCCc2nc(-c3ccc(C(C)(C)C)cc3)no2)cc1`: the “activity change, negative = inhibition” value is -15.6% (inactive).

`COc1cc(C)ccc1OCCSc1nc2ccc(NC(=O)c3ccc(C)cc3)cc2s1`: the “activity change, negative = inhibition” value was 5.63% (inactive).

As to `COc1ccc(CCNC(=O)c2ccc(-n3c(C)cc4c3CCCC4)cc2)cc1OC`, the “activity change, negative = inhibition” value was -22.1% (inactive).

In the case of `CCCCN(Cc1ccccc1)C(=O)C1CCN(Cc2sccc2C)CC1`, the Potency is 5.62 µM (active).

Turning to `O=C(NCc1ccccn1)[C@]1(C(F)(F)F)C[C@H](CCc2ccccc2)CCCO1`, the Potency is 39.8 µM (active).

Regarding `CSCCC(NC(=O)c1ccco1)C(=O)Nc1cc(C)ccn1` (stereo not drawn), the “activity change, negative = inhibition” value is -4.14% (inactive).

Take `COc1ccc(S(=O)(=O)c2c(Nc3ccc(C)cc3)sc(C(=O)c3ccc(C)cc3)c2N)cc1`: the “activity change, negative = inhibition” value is -18.2% (inactive).

For the molecule `Oc1c(Cl)cc(Cl)c(Cl)c1Cc1c(O)c(Cl)cc(Cl)c1Cl`, the Potency is 79.4 µM (active).

For the molecule `S=C(NCCC1=CCCCC1)Nc1ccccc1`, the “activity change, negative = inhibition” value was -2.58% (inactive).

Take `COc1ccc(Cl)cc1NC(=O)CSc1nc(=O)[nH]c2c1CCCC2`: the “activity change, negative = inhibition” value was -2.27% (inactive).

In the case of `CCC(=O)Nc1nnc(S(=O)(=O)N2CCCc3ccccc32)s1`, the “activity change, negative = inhibition” value was -17.7% (inactive).

Take `CCOC(=O)c1ccc(NC(=S)N2CCCC2)cc1`: the “activity change, negative = inhibition” value is -7.88% (inactive).

`Fc1ccc(-c2nc(Nc3cccc(Cl)c3)nc3c2COc2ccccc2-3)cc1`: the “activity change, negative = inhibition” value was -17.9% (inactive).

Regarding `Cc1cc(/C=N/NC(N)=O)c(C)n1C1CCCCC1`, the “activity change, negative = inhibition” value is -26.2% (inactive).

Regarding `Cc1ccc(-c2ccc(CCC(=O)O)n2-c2ccc(C(N)=O)cc2)cc1`, the “activity change, negative = inhibition” value was -22.9% (inactive).

Consider `COc1cc(C2CC(=O)Oc3cc(OC)c(OC)c(OC)c32)cc(OC)c1OC` (stereo not drawn), for which the “activity change, negative = inhibition” value was -11.6% (inactive).

Turning to `O=C1OC(C(=O)Nc2cccc(Br)c2)Cc2ccccc21` (stereo not drawn), the “activity change, negative = inhibition” value is -5.15% (inactive).

For the molecule `Cc1cc(NC(=O)CC(C)C)cc(-c2nc3ncccc3o2)c1O`, the “activity change, negative = inhibition” value is -10.4% (inactive).

Regarding `CC(=O)OC(COc1ccc(F)cc1)Cn1cnc2ccccc21` (stereo not drawn), the Potency was 79.4 µM (active).

In the case of `COc1ccc(CC(=O)Nc2c(C(N)=O)oc3ccccc23)cc1`, the “activity change, negative = inhibition” value was 13.2% (inactive).

`COc1ccc(OC)c(NC(=O)CSC2=Nc3ccccc3C3=NC(CC(=O)NCCc4ccccc4)C(=O)N23)c1` (stereo not drawn): the “activity change, negative = inhibition” value is -23.7% (inactive).

As to `Cc1ccc(NS(=O)(=O)c2cc3c(cc2Br)NC(=O)CO3)cc1C`, the “activity change, negative = inhibition” value was -12.9% (inactive).

As for `CCc1cnc2c(c1SCC(=O)N1CCC(C)CC1)c(=O)n(C)c(=O)n2C`, the “activity change, negative = inhibition” value is -9.42% (inactive).
